Measurements published in the supplement of paper PMC12494721.
Counter-ions that a name gives are not always drawn.

The compounds below were run on Klebsiella aerogenes DSM 30053 (assay: fold change of Cadaverine concentration vs plate DMSO controls (fold change (ratio)); higher = more amine produced, active = hit call of the paper (significant change in both replicates, either direction)). Settings: incubation time: 27 h, anaerobic, 37 °C.
Summary of the method: (§1)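 Anaerobic mGAM cultures of four gut bacterial strains were grown at 37 °C for 27 h in 80 µL wells, starting at OD 0.1 before 1:1 dilution. Compounds were at 20 µM final (sweeteners 50 µM). Whole cultures were extracted with cold acetonitrile/methanol containing 0.1% formic acid and centrifuged. Amines were quantified by LC–triple-quadrupole MS (dynamic MRM) against external calibration curves and drift-corrected within batch. Each value is the fold change versus plate DMSO controls, averaged over 2 biological replicates.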

Fold change of Cadaverine concentration, inactive:
CCCCc1oc2ccc(NS(C)(=O)=O)cc2c1C(=O)c1ccc(OCCCN(CCCC)CCCC)cc1 [Dronedarone hydrochloride] (20 µM) 1.01
CCN1CCCC(OC(=O)C(c2ccccc2)c2ccccc2)C1 (stereo not given) [Piperidolate hydrochloride] (20 µM) 0.993
C[C@]1(Cn2ccnn2)[C@H](C(=O)O)N2C(=O)C[C@H]2S1(=O)=O [Tazobactam] (20 µM) 1.03
O=C(CCCN1CCN(c2ccccn2)CC1)c1ccc(F)cc1 [Azaperone] (20 µM) 1.01
CC(=O)Nc1c(I)c(NC(C)=O)c(I)c(C(=O)O)c1I [Diatrizoic acid dihydrate] (20 µM) 0.988
CN[C@@H]1[C@@H](O)[C@@H](O[C@@H]2[C@@H](O)[C@H](O[C@H]3OC(CN)=CC[C@H]3N)[C@@H](N)C[C@H]2N)OC[C@]1(C)O [Sisomicin sulfate] (20 µM) 1
CC(CN(C)C)C(C)(O)Cc1ccc(Cl)cc1 (stereo not given) [Clobutinol hydrochloride] (20 µM) 0.988
CC(=O)[C@H]1CC[C@H]2[C@@H]3C[C@H](C)C4=CC(=O)CC[C@]4(C)[C@H]3[C@@H](O)C[C@]12C [Medrysone] (20 µM) 0.996
CC(C(=O)O)c1ccc(-c2ccccc2)c(F)c1 (stereo not given) [Flurbiprofen] (20 µM) 1.01
CCOC(=O)/C=C(C)/C=C/C=C(C)/C=C/c1c(C)cc(OC)c(C)c1C [Etretinate] (20 µM) 0.983
c1ccc2c(CC3=NCCN3)cccc2c1 [Naphazoline hydrochloride] (20 µM) 1
CCCCC(=O)N(Cc1ccc(-c2ccccc2-c2nnn[nH]2)cc1)[C@H](C(=O)O)C(C)C [Valsartan] (20 µM) 1.05
COc1ccccc1O [Guaiacol] (20 µM) 0.988
OC[C@H]1O[C@@H](O[C@@H]2[C@@H](CO)OC(O)(CO)[C@H]2O)[C@H](O)[C@@H](O)[C@H]1O (mixture of isomers) [Lactulose] (50 µM) 0.994
CC(C)COC(=O)OCN1C(=O)CN(CCN2CC(=O)N(COC(=O)OCC(C)C)C(=O)C2)CC1=O [Sobuzoxane] (20 µM) 1
NS(=O)(=O)c1cc2c(cc1C(F)(F)F)NC(Cc1ccccc1)NS2(=O)=O (stereo not given) [Bendroflumethiazide] (20 µM) 1
CCOC(=O)[C@H](CCc1ccccc1)N[C@H]1CCc2ccccc2N(CC(=O)O)C1=O [Benazepril hydrochloride] (20 µM) 1.02
CC(=O)Oc1cc(C(C)C)c(OCCN(C)C)cc1C [Moxisylyte hydrochoride] (20 µM) 1
O=C1c2c(O)ccc(O)c2C(=O)c2c(NCCNCCO)ccc(NCCNCCO)c21 [Mitoxantrone dihydrochloride] (20 µM) 1.04
Nc1cccc2c1C(=O)N(C1CCC(=O)NC1=O)C2=O (stereo not given) [Pomalidomide] (20 µM) 1.03
CCCCOc1ccc(C(=O)CCN2CCCCC2)cc1 [Dyclonine hydrochloride] (20 µM) 0.984
OCC(O)CN1CCN(c2ccccc2)CC1 (stereo not given) [Dropropizine] (20 µM) 0.992
CN(C)CCC(c1ccc(Cl)cc1)c1ccccn1 (stereo not given) [Chlorpheniramine maleate] (20 µM) 1
CNCC(O)c1ccc(OC(=O)C(C)(C)C)c(OC(=O)C(C)(C)C)c1 (stereo not given) [Dipivefrin hydrochloride] (20 µM) 0.991
CC(=O)O[C@H]1C[C@@]2(C)[C@@H](C[C@@H](O)[C@H]3[C@@]4(C)CC[C@@H](O)[C@@H](C)[C@@H]4CC[C@@]32C)/C1=C(\CCC=C(C)C)C(=O)O [Fusidic acid sodium salt] (20 µM) 1.02
CCOc1ccccc1OCC1CNCCO1 (stereo not given) [Viloxazine hydrochloride] (20 µM) 0.992
OC[C@H]1O[C@@H](O[C@H]2[C@H](O)[C@@H](O)[C@H](O)O[C@@H]2CO)[C@H](O)[C@@H](O)[C@H]1O [Lactose] (50 µM) 1.02
CCC(=O)c1ccc(O)cc1 [Paroxypropione] (20 µM) 1.01
CCOc1ccc2ccccc2c1C(=O)N[C@@H]1C(=O)N2[C@@H]1SC(C)(C)[C@@H]2C(=O)O [Nafcillin sodium salt monohydrate] (20 µM) 1.02

These compounds were tested on Ruminococcus gnavus DSM 108212 (assay: fold change of 2-Phenylethylamine concentration vs plate DMSO controls (fold change (ratio)); higher = more amine produced, active = hit call of the paper (significant change in both replicates, either direction)). Settings: incubation time: 27 h, anaerobic, 37 °C.
Summary of the method: as §1

Fold change of 2-Phenylethylamine concentration, inactive:
CCCCCCC[N+](CC)(CC)CCCCc1ccc(Cl)cc1 [Clofilium tosylate] (20 µM) 0.867
N=C(N)NCC1COC2(CCCCC2)O1 (stereo not given) [Guanadrel sulfate] (20 µM) 1.06
CCCC(CCC)C(=O)O[C@H]1C[C@H]2CC[C@@H](C1)[N+]2(C)C [Anisotropine Methylbromide] (20 µM) 1.06
COc1ccc2c(c1)c(CC(=O)OCC(=O)O)c(C)n2C(=O)c1ccc(Cl)cc1 [Acemetacin] (20 µM) 0.907
CN1CCCN=C1/C=C/c1cccc(O)c1 [Oxantel pamoate] (20 µM) 1.08
COc1c(O[C@@H]2O[C@H](CO)[C@@H](O)[C@H](O)[C@H]2O)cc2c(c1OC)-c1ccc(SC)c(=O)cc1[C@@H](NC(C)=O)CC2 [Thiocolchicoside] (20 µM) 1.01
Cc1c(Nc2ncccc2C(=O)O)cccc1C(F)(F)F [Flunixin meglumine] (20 µM) 1.02
C#C[C@]1(OC(C)=O)CC[C@H]2[C@@H]3CCC4=CC(=NO)CC[C@@H]4[C@H]3CC[C@@]21CC (mixture of isomers) [Norgestimate] (20 µM) 0.905
CC12CC3CC(C)(C1)CC(N)(C3)C2 [Memantine hydrochloride] (20 µM) 1.13
CC(CCc1ccccc1)NCC(O)c1ccc(O)c(C(N)=O)c1 (stereo not given) [Labetalol hydrochloride] (20 µM) 0.939
CCCCc1oc2ccc(NS(C)(=O)=O)cc2c1C(=O)c1ccc(OCCCN(CCCC)CCCC)cc1 [Dronedarone hydrochloride] (20 µM) 0.957
CCN1CCCC(OC(=O)C(c2ccccc2)c2ccccc2)C1 (stereo not given) [Piperidolate hydrochloride] (20 µM) 1.06
C[C@]1(Cn2ccnn2)[C@H](C(=O)O)N2C(=O)C[C@H]2S1(=O)=O [Tazobactam] (20 µM) 1.1
O=C(CCCN1CCN(c2ccccn2)CC1)c1ccc(F)cc1 [Azaperone] (20 µM) 0.998
CC(=O)Nc1c(I)c(NC(C)=O)c(I)c(C(=O)O)c1I [Diatrizoic acid dihydrate] (20 µM) 1.01
CN[C@@H]1[C@@H](O)[C@@H](O[C@@H]2[C@@H](O)[C@H](O[C@H]3OC(CN)=CC[C@H]3N)[C@@H](N)C[C@H]2N)OC[C@]1(C)O [Sisomicin sulfate] (20 µM) 1.04
CC(CN(C)C)C(C)(O)Cc1ccc(Cl)cc1 (stereo not given) [Clobutinol hydrochloride] (20 µM) 0.988
CC(=O)[C@H]1CC[C@H]2[C@@H]3C[C@H](C)C4=CC(=O)CC[C@]4(C)[C@H]3[C@@H](O)C[C@]12C [Medrysone] (20 µM) 1.01
CC(C(=O)O)c1ccc(-c2ccccc2)c(F)c1 (stereo not given) [Flurbiprofen] (20 µM) 0.882
CCOC(=O)/C=C(C)/C=C/C=C(C)/C=C/c1c(C)cc(OC)c(C)c1C [Etretinate] (20 µM) 1.04
c1ccc2c(CC3=NCCN3)cccc2c1 [Naphazoline hydrochloride] (20 µM) 0.994
CCCCC(=O)N(Cc1ccc(-c2ccccc2-c2nnn[nH]2)cc1)[C@H](C(=O)O)C(C)C [Valsartan] (20 µM) 1.12
COc1ccccc1O [Guaiacol] (20 µM) 1.06
OC[C@H]1O[C@@H](O[C@@H]2[C@@H](CO)OC(O)(CO)[C@H]2O)[C@H](O)[C@@H](O)[C@H]1O (mixture of isomers) [Lactulose] (50 µM) 0.98
CC(C)COC(=O)OCN1C(=O)CN(CCN2CC(=O)N(COC(=O)OCC(C)C)C(=O)C2)CC1=O [Sobuzoxane] (20 µM) 1.05
NS(=O)(=O)c1cc2c(cc1C(F)(F)F)NC(Cc1ccccc1)NS2(=O)=O (stereo not given) [Bendroflumethiazide] (20 µM) 0.957
CCOC(=O)[C@H](CCc1ccccc1)N[C@H]1CCc2ccccc2N(CC(=O)O)C1=O [Benazepril hydrochloride] (20 µM) 1.01
CC(=O)Oc1cc(C(C)C)c(OCCN(C)C)cc1C [Moxisylyte hydrochoride] (20 µM) 0.982
O=C1c2c(O)ccc(O)c2C(=O)c2c(NCCNCCO)ccc(NCCNCCO)c21 [Mitoxantrone dihydrochloride] (20 µM) 0.958
Nc1cccc2c1C(=O)N(C1CCC(=O)NC1=O)C2=O (stereo not given) [Pomalidomide] (20 µM) 1.07
CCCCOc1ccc(C(=O)CCN2CCCCC2)cc1 [Dyclonine hydrochloride] (20 µM) 0.936
